SMILES strings stand for the structures. Inconclusive results are not listed. Where a call stands in place of a potency, no number is given. Calls of active or inactive are those of the source. Unless noted, calls follow the shape of the full dose curve.

Chain of Peroxisome proliferator-activated receptor delta (Homo sapiens) (Q03181 whole entry, looked up): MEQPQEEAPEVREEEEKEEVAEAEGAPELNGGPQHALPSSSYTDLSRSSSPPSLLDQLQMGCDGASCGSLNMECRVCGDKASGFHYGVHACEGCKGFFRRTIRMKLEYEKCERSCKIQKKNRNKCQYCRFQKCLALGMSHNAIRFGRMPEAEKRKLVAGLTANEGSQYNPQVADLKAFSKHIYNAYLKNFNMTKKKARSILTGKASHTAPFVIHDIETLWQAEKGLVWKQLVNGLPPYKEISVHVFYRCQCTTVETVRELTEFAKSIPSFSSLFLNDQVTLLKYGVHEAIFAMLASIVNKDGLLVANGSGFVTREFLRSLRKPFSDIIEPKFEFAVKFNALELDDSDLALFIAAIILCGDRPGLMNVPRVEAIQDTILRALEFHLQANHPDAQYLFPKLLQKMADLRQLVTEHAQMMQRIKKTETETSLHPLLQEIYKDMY

System in the first assay: not listed separately
Briefly: qHTS assay to identify small molecule agonists of the peroxisome proliferator-activated receptor delta (PPARd) signaling pathway - cell viability counter screen (AID 743211; active = well fitted cell-killing curve with a large enough effect in the repeat runs; also: nearly all actives have a fitted effect of over 55% in size). The conditions noted are these: PPARd-bla HEK293H viability, CellTiter-Glo luminescence, 17 h; series mostly up to 62.6 µM. The procedure, abridged:
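Tox21 library compounds, delivered in DMSO, were incubated 17 h with PPARd-bla HEK293H cells; cytotoxicity was taken from CellTiter-Glo luminescence read 30 min after reagent addition.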
On to `CN1[C@@H]2CC[C@H]1CC(OC(=O)c1c[nH]c3ccccc13)C2` (stereo partly drawn), for which the Potency result was “inactive”.

With `O=S(=O)(O)C(F)(F)F`, the Potency result is “inactive”.

For `CCN1CC(CCN2CCOCC2)C(c2ccccc2)(c2ccccc2)C1=O` (stereo not drawn), the Potency result was “inactive”.

With `CCOc1ccc(OCC)c(Cl)c1`, the Potency result is “inactive”.

Turning to `CC(C)(C)c1cccc(O)c1`, the Potency result was “inactive”.

On to `OCCN1CCN(CCO)CC1`, for which the Potency entry is “inactive”.

Consider `CCc1cc(Cl)c(OC)c(C(=O)NC[C@@H]2CCCN2CC)c1O`, for which the Potency result is “inactive”.

With `CC(C)C1=CC2=CC[C@@H]3[C@](C)(CCC[C@@]3(C)C(=O)O)[C@H]2CC1`, the Potency result was “inactive”.

For the compound `O=Cc1ccc(F)c(Br)c1`, the Potency entry was “inactive”.

Regarding `CC(=O)OC1C2(C)CCC(C2)C1(C)C` (stereo not drawn), the Potency entry is “inactive”.

In the case of `CO[Si](C)(C)OC`, the Potency result was “inactive”.

As for `CC(C)C(=O)OCC(C)(C)C(O)C(C)C` (stereo not drawn), the Potency entry is “inactive”.

With `C[C@@H]1CN(c2c(F)c(N)c3c(=O)c(C(=O)O)cn(C4CC4)c3c2F)C[C@H](C)N1`, the Potency result is “inactive”.

`COC(=O)N[C@H](C(=O)N[C@@H](Cc1ccccc1)[C@@H](O)CN(Cc1ccc(-c2ccccn2)cc1)NC(=O)[C@@H](NC(=O)OC)C(C)(C)C)C(C)(C)C`: the Potency entry is “inactive”.

Consider `CCCCCCCCCC#N`, for which the Potency entry is “inactive”.

On to `Cc1ccc(C)c(N)c1`, for which the Potency result is “inactive”.

With `O=C1CCCc2ccccc21`, the Potency entry was “inactive”.

For `O=CCCc1ccccc1`, the Potency result was “inactive”.

Turning to `Cc1cn([C@@H]2O[C@H](CO)[C@@H](O)[C@@H]2F)c(=O)[nH]c1=O`, the Potency entry is “inactive”.

Regarding `O=C(O)C(=O)Cc1c[nH]c2ccccc12`, the Potency result is “inactive”.

With `CCCCN1C[C@H](O)[C@@H](O)[C@H](O)[C@H]1CO`, the Potency result is “inactive”.

As for `CC/C=C\CCOC(=O)CCCCC`, the Potency entry was “inactive”.

In the case of `COc1ccccc1N1CCN(CCCNc2cc(=O)n(C)c(=O)n2C)CC1`, the Potency result is “inactive”.

`CC1(C)C(=O)N(Cl)C(=O)N1Br`: the Potency entry is “inactive”.

As for `CN(C)CCOc1ccccc1Cc1ccccc1`, the Potency result is “inactive”.

On to `CN(C)Cc1ccccc1`, for which the Potency entry is “inactive”.

`CC(Oc1c(Cl)cccc1Cl)C1=NCCN1` (stereo not drawn): the Potency result is “inactive”.

Consider `O=C(O)CN(CCN(CC(=O)O)CC(=O)O)CCN(CC(=O)O)CC(=O)O`, for which the Potency entry was “inactive”.

In the case of `Cc1ccc([N+](=O)[O-])c(N)c1`, the Potency result was “inactive”.

Consider `O=C(CCCl)NCc1ccccc1`, for which the Potency entry was “inactive”.

As to `NC/C=C/C(=O)O`, the Potency entry was “inactive”.

For the compound `Nc1cccc(S(=O)(=O)O)c1`, the Potency result is “inactive”.

In the case of `CN1CCC[C@@H]1Cc1c[nH]c2ccc(CCS(=O)(=O)c3ccccc3)cc12`, the Potency entry is “inactive”.

On to `CC(C)OC(C)C`, for which the Potency entry is “inactive”.

Consider `CCOC(=O)c1cc(=O)c2c(OCC(COc3cccc4oc(C(=O)OCC)cc(=O)c34)OC(=O)[C@@H](N)CCCCN)cccc2o1`, for which the Potency result was “inactive”.

`CC(C)=CCC[C@](C)(O)[C@@H]1CC=C(C)CC1`: the Potency entry was “inactive”.

Turning to `O=C(C(Cl)Cl)N1CCOC12CCCCC2`, the Potency result is “inactive”.

Consider `C[C@]12CCC(=O)C=C1CC[C@@H]1[C@@H]2CC[C@@]2(C)[C@H]1CC[C@]2(O)C(=O)CO`, for which the Potency entry is “inactive”.

Consider `CC(C)Nc1nc(N)nc(Cl)n1`, for which the Potency result is “inactive”.

The target in another assay is Peroxisome proliferator-activated receptor delta (Homo sapiens) (UniProt Q03181). Put plainly: qHTS assay to identify small molecule agonists of the peroxisome proliferator-activated receptor delta (PPARd) signaling pathway (AID 743212). To be noted: HEK293H PPARd-UAS-bla, beta-lactamase FRET ratio, 17 h; series mostly up to 62.6 µM. The gist of the method:
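Read-out: beta-lactamase FRET fluorescence after 2 h room-temperature incubation with LiveBLAzer B/G substrate. Cells were HEK293H carrying a UAS-bla reporter for PPARd, treated at 37 C with DMSO-dissolved compounds.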
Background: Quantitative high-throughput screening tests each substance at several concentrations.
On to `CN1[C@@H]2CC[C@H]1CC(OC(=O)c1c[nH]c3ccccc13)C2` (stereo partly drawn), for which the result was inactive.

Turning to `O=S(=O)(O)C(F)(F)F`, the outcome was inactive.

For the compound `CCN1CC(CCN2CCOCC2)C(c2ccccc2)(c2ccccc2)C1=O` (stereo not drawn), the result was inactive.

As for `CCOc1ccc(OCC)c(Cl)c1`, the result was inactive.

For the compound `CC(C)(C)c1cccc(O)c1`, the result was inactive.

In the case of `OCCN1CCN(CCO)CC1`, the result was inactive.

`CCc1cc(Cl)c(OC)c(C(=O)NC[C@@H]2CCCN2CC)c1O`: the result was inactive.

Take `CC(C)C1=CC2=CC[C@@H]3[C@](C)(CCC[C@@]3(C)C(=O)O)[C@H]2CC1`: the outcome was inactive.

Consider `O=Cc1ccc(F)c(Br)c1`, for which the outcome was inactive.

In the case of `CC(=O)OC1C2(C)CCC(C2)C1(C)C` (stereo not drawn), the outcome was inactive.

On to `CO[Si](C)(C)OC`, for which the outcome was inactive.

For `CC(C)C(=O)OCC(C)(C)C(O)C(C)C` (stereo not drawn), the outcome was inactive.

As for `C[C@@H]1CN(c2c(F)c(N)c3c(=O)c(C(=O)O)cn(C4CC4)c3c2F)C[C@H](C)N1`, the outcome was inactive.

In the case of `COC(=O)N[C@H](C(=O)N[C@@H](Cc1ccccc1)[C@@H](O)CN(Cc1ccc(-c2ccccn2)cc1)NC(=O)[C@@H](NC(=O)OC)C(C)(C)C)C(C)(C)C`, the result was inactive.

As to `CCCCCCCCCC#N`, the outcome was inactive.

In the case of `Cc1ccc(C)c(N)c1`, the outcome was inactive.

Turning to `O=C1CCCc2ccccc21`, the outcome was inactive.

For the compound `O=CCCc1ccccc1`, the result was inactive.

On to `Cc1cn([C@@H]2O[C@H](CO)[C@@H](O)[C@@H]2F)c(=O)[nH]c1=O`, for which the result was inactive.

Consider `O=C(O)C(=O)Cc1c[nH]c2ccccc12`, for which the result was inactive.

In the case of `CCCCN1C[C@H](O)[C@@H](O)[C@H](O)[C@H]1CO`, the outcome was inactive.

On to `CC/C=C\CCOC(=O)CCCCC`, for which the outcome was inactive.

As for `COc1ccccc1N1CCN(CCCNc2cc(=O)n(C)c(=O)n2C)CC1`, the outcome was inactive.

Take `CC1(C)C(=O)N(Cl)C(=O)N1Br`: the result was inactive.

Turning to `CN(C)CCOc1ccccc1Cc1ccccc1`, the outcome was inactive.

Take `CN(C)Cc1ccccc1`: the outcome was inactive.

Consider `CC(Oc1c(Cl)cccc1Cl)C1=NCCN1` (stereo not drawn), for which the result was inactive.

Turning to `O=C(O)CN(CCN(CC(=O)O)CC(=O)O)CCN(CC(=O)O)CC(=O)O`, the outcome was inactive.

For `Cc1ccc([N+](=O)[O-])c(N)c1`, the outcome was inactive.

Take `O=C(CCCl)NCc1ccccc1`: the outcome was inactive.

Consider `NC/C=C/C(=O)O`, for which the result was inactive.

`Nc1cccc(S(=O)(=O)O)c1`: the outcome was inactive.

As for `CN1CCC[C@@H]1Cc1c[nH]c2ccc(CCS(=O)(=O)c3ccccc3)cc12`, the outcome was inactive.

With `CC(C)OC(C)C`, the outcome was inactive.

Consider `CCOC(=O)c1cc(=O)c2c(OCC(COc3cccc4oc(C(=O)OCC)cc(=O)c34)OC(=O)[C@@H](N)CCCCN)cccc2o1`, for which the result was inactive.

As to `CC(C)=CCC[C@](C)(O)[C@@H]1CC=C(C)CC1`, the result was inactive.

With `O=C(C(Cl)Cl)N1CCOC12CCCCC2`, the outcome was inactive.

For the compound `C[C@]12CCC(=O)C=C1CC[C@@H]1[C@@H]2CC[C@@]2(C)[C@H]1CC[C@]2(O)C(=O)CO`, the result was inactive.

`CC(C)Nc1nc(N)nc(Cl)n1`: the outcome was inactive.

The values above are taken from PubChem BioAssay (Tox21).
